Structures can show the parent of a compound that is named as a salt.
Test system: MDA-MB-468
Assay: phospho-S6 immunofluorescence (DAPI-normalised), per-plate z-score; higher = higher phospho-S6 signal (less pathway suppression)
Conditions: 24 h
Method: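 GPCR-targeted compound library (MedChemExpress HY-L006) tested on MDA-MB-468 PTEN-null TNBC cells in 384-well plates at 0.1, 1 or 10 uM, combined with vehicle, GDC0941 450 nM or lapatinib 1 uM, for 24 h. Phospho-S6 (S240/244) immunofluorescence normalised to DAPI and expressed as a per-plate z-score; values are the mean of biological triplicates.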

Compound	phospho-S6 immunofluorescence (z-score) (co-treatment: GDC0941 450 nM)	phospho-S6 immunofluorescence (z-score) (co-treatment: lapatinib 1 uM)	phospho-S6 immunofluorescence (z-score) (co-treatment: vehicle)
C[C@H]1CN(C[C@H](Cc2ccccc2)C(=O)NCC(=O)O)CC[C@@]1(C)c1cccc(O)c1 [Alvimopan (dihydrate)] (compound 10 µM)	-0.22	0.49	-0.86
O=C(O)COc1cccc(CN(Cc2ccc(-n3cccn3)cc2)S(=O)(=O)c2cccnc2)c1 [Taprenepag] (compound 10 µM)	-0.91	0.34	-0.73
CN(C)N(C)C(=O)[C@@]1(Cc2ccccc2)CCCN(C(=O)[C@@H](Cc2c[nH]c3ccccc23)NC(=O)C(C)(C)N)C1 [Anamorelin] (compound 10 µM)	-0.16	-2.31	0.4
C[C@]12C=CC(=O)C=C1CC[C@H]1[C@@H]3C[C@@H](O)[C@](O)(C(=O)CO)[C@@]3(C)C[C@H](O)[C@@]12F [Triamcinolone] (compound 10 µM)	0.04	0.82	0.94
COC(=O)[C@H](c1ccccc1Cl)N1CCc2sccc2C1 [Clopidogrel (hydrogen sulfate)] (compound 10 µM)	0.58	-1.03	-0.92
c1ccc(CC2=NCCN2)cc1 [Tolazoline (hydrochloride)] (compound 10 µM)	1.08	0.41	0.92
C[C@H](N)[C@H](O)c1cccc(O)c1 [Metaraminol (tartrate)] (compound 10 µM)	0.64	0.89	0.73
COc1ccc2cc(OCC3(C(=O)O)CN(C(=O)c4ccc(F)cc4)C3)ccc2c1 (compound 10 µM)	-1.13	0.61	0.47
COc1cc2c(cc1OC)CN(C(=O)[C@@H](NCc1ccncc1)C(C)(C)C)CC2 (compound 10 µM)	0.85	0.87	-0.05
CC(=O)N[C@H](Cc1ccc2ccccc2c1)C(=O)N[C@H](Cc1ccc(Cl)cc1)C(=O)N[C@H](Cc1cccnc1)C(=O)N[C@@H](CO)C(=O)N(C)[C@@H](Cc1ccc(O)cc1)C(=O)N[C@H](CC(N)=O)C(=O)N[C@@H](CC(C)C)C(=O)N[C@@H](CCCCNC(C)C)C(=O)N1CCC[C@H]1C(=O)N[C@H](C)C(N)=O [Abarelix] (compound 10 µM)	0.77	0.65	-0.38
CC(C)NCC(O)COc1ccc(CC(N)=O)cc1 (stereo unspecified) [Atenolol] (compound 10 µM)	0.35	1.32	0.52
NC(=O)NC1NC(=O)NC1=O (stereo unspecified) [Allantoin] (compound 10 µM)	0.67	0.13	-0.01
CCCCCCCCOc1ccccc1C(=O)Nc1ccc(C(=O)OCC[N+](C)(CC)CC)cc1 [Otilonium (bromide)] (compound 10 µM)	-1.43	2.8	0.94
CCNC(=O)[C@H]1O[C@@H](n2cnc3c(N)nc(NCCc4ccc(CCC(=O)O)cc4)nc32)[C@H](O)[C@@H]1O (compound 10 µM)	0.05	1.28	-0.14
Cc1noc(-c2ccc(-c3ccc(CC(=O)O)cc3)cc2)c1NC(=O)O[C@H](C)c1ccccc1 (compound 10 µM)	0.62	1.57	0.63
COc1ccccc1Oc1c(NS(=O)(=O)c2ccc(C(C)(C)C)cc2)nc(-c2ncccn2)nc1OCCO [Bosentan] (compound 10 µM)	0.53	0.78	1.05
Nc1nc(NCCc2ccc(O)cc2)nc2nc(-c3ccco3)nn12 (compound 10 µM)	-1.88	0.67	1.01
CC(C)NCC(O)COc1ccc(CCOCC2CC2)cc1 (stereo unspecified) [Betaxolol (hydrochloride)] (compound 10 µM)	0.79	0.07	0.74
CSc1ccc2c(c1)N(CCC1CCCCN1C)c1ccccc1S2 (stereo unspecified) [Thioridazine (hydrochloride)] (compound 10 µM)	-5.09	-8.27	-7.88
OC[C@H]1O[C@@H](n2cnc3c(NCc4ccc(O)cc4)ncnc32)[C@H](O)[C@@H]1O [N6-(4-Hydroxybenzyl)adenosine] (compound 10 µM)	-0.95	1.31	0.96
COc1cc(C(=O)NS(=O)(=O)c2ccccc2C)ccc1Cc1cn(C)c2ccc(NC(=O)OC3CCCC3)cc12 [Zafirlukast] (compound 10 µM)	-2.01	-0.41	0.19

Compound	phospho-S6 immunofluorescence (z-score) (co-treatment: GDC0941 450 nM)	phospho-S6 immunofluorescence (z-score) (co-treatment: lapatinib 1 uM)	phospho-S6 immunofluorescence (z-score) (co-treatment: vehicle)
CCCCC[C@H](O)/C=C/[C@@H]1[C@@H](C/C=C\CCCC(=O)O)[C@@H](O)C[C@H]1O [Dinoprost (tromethamine salt)] (compound 10 µM)	-0.07	-0.14	0.98
OC(CCN1CCCCC1)(c1ccccc1)C1CC2C=CC1C2 (stereo unspecified) [Biperiden (Hydrochloride)] (compound 10 µM)	-1.68	-0.97	-1.56
O=C1CCC(c2ccccc2)(C2CCN(Cc3ccccc3)CC2)C(=O)N1 (stereo unspecified) [Benzetimide (hydrochloride)] (compound 10 µM)	0.5	-0.15	0.11
COc1ccc(-c2oc3c(CC=C(C)C)c(O)cc(O)c3c(=O)c2O[C@@H]2O[C@@H](C)[C@H](O)[C@@H](O)[C@H]2O)cc1 [Baohuoside I] (compound 10 µM)	-5.72	-5.94	-7.08
CN1CC2c3ccccc3Oc3ccc(Cl)cc3C2C1 (stereo unspecified) [Asenapine (hydrochloride)] (compound 10 µM)	-0.8	-2.17	0
O=C(O)COCCN1CCN(C(c2ccccc2)c2ccc(Cl)cc2)CC1 (stereo unspecified) [Cetirizine (dihydrochloride)] (compound 10 µM)	-0.15	0.74	0.52
CCCc1nc(C(C)(C)O)c(C(=O)O)n1Cc1ccc(-c2ccccc2-c2nnn[nH]2)cc1 [Olmesartan] (compound 10 µM)	0.13	0.28	-0.82
Cc1c(CC(=O)O)c2cccnc2n1Cc1ccc(S(C)(=O)=O)cc1C(F)(F)F [Fevipiprant] (compound 10 µM)	-2.62	-1.74	-0.9
OC[C@@H](O)CN1CCN(c2ccccc2)CC1 [Levodropropizine] (compound 10 µM)	-0.63	0.66	-0.68
C[C@@H](NCCCc1cccc(C(F)(F)F)c1)c1cccc2ccccc12 [Cinacalcet] (compound 10 µM)	-5.01	-7.68	-6.21
O=c1ccn([C@@H]2O[C@H](COP(=O)(O)OP(=O)(O)OP(=O)(O)OP(=O)(O)OC[C@H]3O[C@@H](n4ccc(=O)[nH]c4=O)[C@H](O)[C@@H]3O)[C@@H](O)[C@H]2O)c(=O)[nH]1 [Diquafosol (tetrasodium)] (compound 10 µM)	0.01	0.71	-0.38
CCN(CCCCOC(=O)c1ccc(OC)c(OC)c1)C(C)Cc1ccc(OC)cc1 (stereo unspecified) [Mebeverine (hydrochloride)] (compound 10 µM)	0.43	0.05	-0.85
CN(C)CCOC(C)(c1ccccc1)c1ccccn1 (stereo unspecified) [Doxylamine (succinate)] (compound 10 µM)	0.33	-0.64	0.58
COc1ccccc1Oc1c(NS(=O)(=O)c2ccc(C(C)(C)C)cc2)nc(-c2ncccn2)nc1OCCO [Bosentan (hydrate)] (compound 10 µM)	0.28	0.22	0.34
Cc1cccn2c(=O)c(C=C(C#N)c3nc4ccccc4s3)c(Oc3ccc(F)cc3)nc12 (compound 10 µM)	0.33	1.14	-0.48
CN1[C@@H]2CC[C@H]1C[C@@H](OC(=O)C(O)c1ccccc1)C2 (stereo partly specified) [Homatropine (Bromide)] (compound 10 µM)	-0.26	0.08	0.37
CNC(=C[N+](=O)[O-])NCCSCc1ccc(CN(C)C)o1 [Ranitidine (hydrochloride)] (compound 10 µM)	0.47	0.54	0.29
CCCCc1ncc(/C=C(\Cc2cccs2)C(=O)O)n1Cc1ccc(C(=O)O)cc1 [Eprosartan (mesylate)] (compound 10 µM)	0.37	0.05	0.01
Cc1c(C(=O)NN2CCCCC2)nn(-c2ccc(Cl)cc2Cl)c1-c1ccc(Cl)cc1 [Rimonabant (Hydrochloride)] (compound 10 µM)	-3.49	-4.25	-5.97
COc1ccc(NS(=O)(=O)c2sc3ccc(Cl)cc3c2C)cc1N1CCNCC1 (compound 10 µM)	0.28	-1	0.35
COc1ccc2[nH]cc(CCNC(C)=O)c2c1 [Melatonin] (compound 10 µM)	-1.25	0.24	-0.21

— the supplement of paper PMC7411640
